This is an account of results in PubChem BioAssay (NCI).

This is part of a sample that, as a whole, favours compounds with a hit. Of some 79,000 tested, about 15% had one in any assay. Calls of active or inactive are those of the source. Cut-off read from the data, not from the text of the source: active = growth inhibition above about 70%; inactive = the rest.

The first assay is described as follows: NCI Yeast Anticancer Drug Screen. Data for the rad50 strain (AID 155).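 Note: 0% = growth of vehicle-only cultures of the same strain.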 Conditions: S. cerevisiae rad50 strain growth inhibition; at 50.0 µM; active compounds read high. In a few lines:
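A DNA repair-deficient yeast mutant serves as the test organism; compound-induced growth inhibition is calculated against vehicle-treated cells.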
Take `Cc1cccc(NC(=O)CCc2ccc(Cl)cc2)n1`: the growth inhibition was 6.3% (inactive).

Turning to `O=C(NNc1nc(-c2ccccc2)cs1)C(F)(F)F`, the growth inhibition was 86.8% (active).

For the molecule `COc1ccc(C(=O)C(c2ccc(OC)cc2)C2(O)C(=O)Nc3c(Cl)cc(Cl)cc32)cc1` (stereo not drawn), the growth inhibition is 91% (active).

`CC(=O)NNc1nc(C)c(C(=O)NNC(=O)C(=O)Nc2ccc(Cl)c([N+](=O)[O-])c2)s1`: the growth inhibition was 70.6% (active).

For the molecule `COc1ccc(Cc2cncc3c(O)c(OC)ccc23)cc1O`, the growth inhibition was 80.2% (active).

For the molecule `Nc1ccccc1N=Nc1c(S(=O)(=O)O)cc2cc(S(=O)(=O)O)cc(O)c2c1O`, the growth inhibition was -24% (inactive).

As for `CCN(CC)c1c(C(=O)/C=C/c2ccc(OC)cc2)c(-c2ccccc2)nn(C)c1=O`, the growth inhibition is 78.1% (active).

As for `O=C(O)/C=C/c1ccc(Cl)c(Cl)c1`, the growth inhibition was 93.1% (active).

Take `CCC12C=CCN3CC[C@@]4(c5cc([C@@]6(C(=O)OC)C[C@@H]7CN(CCc8c6[nH]c6ccccc86)C[C@](O)(CC)C7)c(OC)cc5N(C)[C@H]4[C@@](O)(C(=O)OC)[C@@H]1OC(=O)CCCCCCCCCCCN1C(=O)C=CC1=O)[C@H]32` (stereo partly drawn): the growth inhibition is 88.5% (active).

`Cc1cc(C)c(Cc2cc(C(C)(C)C)cc(C)c2O)cc1Cc1cc(C(C)(C)C)cc(C)c1O`: the growth inhibition was 51.4% (inactive).

For the molecule `COC(=O)C(=O)/C=C(/O)c1ccc(OC)cc1`, the growth inhibition was -2.15% (inactive).

For `Oc1ccc2c(c1)OCC1c3ccccc3OC21` (stereo not drawn), the growth inhibition is 76.7% (active).

Take `Cc1cc(N2C(=O)CCSC2=S)c([N+](=O)[O-])cc1C`: the growth inhibition was 99.3% (active).

Consider `CCCCCCC(C)S(=O)(=O)c1ccc(C)cc1` (stereo not drawn), for which the growth inhibition was 58.5% (inactive).

Consider `S=c1sc2c(s1)SCCOCCOCCOCCS2`, for which the growth inhibition was 29.3% (inactive).

With `N#Cc1cn(-c2c3ccccc3nc3ccccc23)c(=O)[nH]c1=O`, the growth inhibition is 58.4% (inactive).

With `O=C1C=C(c2ccccc2)O/C1=C\C(=O)c1ccc(Cl)cc1`, the growth inhibition was 89.3% (active).

For `O=c1[nH]c2cc(Cl)ccc2nc1/C=C(\O)c1ccc(N2CCN(c3ccc(/C(O)=C/c4nc5ccc(Cl)cc5[nH]c4=O)cc3)CC2)cc1`, the growth inhibition was 95.8% (active).

Take `O=C1Oc2ccccc2C(=O)/C1=C/N1C(=O)/C(=C/c2ccccc2)NC1=S`: the growth inhibition is 66.7% (inactive).

Take `CN(C)/C=C(\C(=O)c1ccccc1)n1nc(-c2ccccc2)cc1-c1ccccc1`: the growth inhibition was 72.5% (active).

For `O=C1C(=O)c2ccccc2C(O)=C1Sc1ccccc1`, the growth inhibition is 95.2% (active).

Turning to `O=C(c1c(F)c(F)c(F)c(F)c1F)n1c(=S)n(C(=O)c2c(F)c(F)c(F)c(F)c2F)c2ccccc21`, the growth inhibition is 42% (inactive).

Turning to `CCCCNCCC1(c2ccccc2)C(=O)Oc2ccccc21` (stereo not drawn), the growth inhibition was 63.2% (inactive).

As to `COc1cc(/C=C/c2cc[n+](C)cc2)ccc1O`, the growth inhibition was 26.1% (inactive).

On to `c1ccc(-c2ccc(-c3ccc(C4=NCCN4)cc3)o2)cc1`, for which the growth inhibition was 95.7% (active).

On to `CCCCCCCCCCCCCCNC(=O)C[N+](C)(C)Cc1ccccc1`, for which the growth inhibition is 99.5% (active).

As for `NC(CSSCC(N)C(=O)Nc1ccc2ccccc2c1)C(=O)Nc1ccc2ccccc2c1` (stereo not drawn), the growth inhibition is 88.6% (active).

For the molecule `O=C(OCc1ccccc1)C(O)c1ccccc1` (stereo not drawn), the growth inhibition is 24.1% (inactive).

Consider `CC(=O)CC1(O)C(=O)Nc2ccc(Br)cc21` (stereo not drawn), for which the growth inhibition was 39% (inactive).

On to `S=C(S)NCCN1CCNCC1`, for which the growth inhibition is 36.8% (inactive).

Turning to `CCCCCCCC(=O)N1CCCCC1CC` (stereo not drawn), the growth inhibition was 72.1% (active).

Regarding `O=C1CCCC1C(=O)OC1CCCC1` (stereo not drawn), the growth inhibition was -7.55% (inactive).

In the case of `CCN1CCC(O)(/C=C/c2cccc(C)c2)C(C(=O)/C=C/c2cccc(C)c2)C1` (stereo not drawn), the growth inhibition is 91% (active).

Regarding `O=C(SCCCc1ccccc1)c1cc([N+](=O)[O-])cc([N+](=O)[O-])c1`, the growth inhibition is 75.7% (active).

In the case of `O=C1C(=O)C2CC3(CC1N2Cc1ccccc1)OCCO3`, the growth inhibition was 98% (active).

Take `CNc1cc(SC)nc(N)n1`: the growth inhibition is 89.7% (active).

Turning to `Clc1ccc(Cl)c(SCCCN2CCNCC2)c1`, the growth inhibition was 79.7% (active).

With `CC(C)C(Cl)CC/C(CBr)=C(\Cl)CCl` (stereo not drawn), the growth inhibition is 75% (active).

On to `O=C(O)CNc1ccc2c(c1)Cc1cc(Br)ccc1-2`, for which the growth inhibition is 97.2% (active).

The next assay in a line: NCI Yeast Anticancer Drug Screen. Data for the mec2-1 strain (AID 157). Conditions: S. cerevisiae mec2-1 strain, at 5.0 µM (retest, dose inferred, filed as 0.5), active compounds read high. The method, boiled down:
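mec2-1 yeast strain, carrying an alteration in DNA damage repair or cell cycle control, was exposed to compounds; growth inhibition was measured relative to vehicle-treated controls.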
With `Cc1cccc(NC(=O)CCc2ccc(Cl)cc2)n1`, the growth inhibition is -17% (inactive).

With `O=C(NNc1nc(-c2ccccc2)cs1)C(F)(F)F`, the growth inhibition was 74% (active).

Take `COc1ccc(C(=O)C(c2ccc(OC)cc2)C2(O)C(=O)Nc3c(Cl)cc(Cl)cc32)cc1` (stereo not drawn): the growth inhibition is -20% (inactive).

On to `CC(=O)NNc1nc(C)c(C(=O)NNC(=O)C(=O)Nc2ccc(Cl)c([N+](=O)[O-])c2)s1`, for which the growth inhibition is 19% (inactive).

Turning to `COc1ccc(Cc2cncc3c(O)c(OC)ccc23)cc1O`, the growth inhibition was 0% (inactive).

Consider `Nc1ccccc1N=Nc1c(S(=O)(=O)O)cc2cc(S(=O)(=O)O)cc(O)c2c1O`, for which the growth inhibition was 3% (inactive).

For `CCN(CC)c1c(C(=O)/C=C/c2ccc(OC)cc2)c(-c2ccccc2)nn(C)c1=O`, the growth inhibition was 8% (inactive).

`O=C(O)/C=C/c1ccc(Cl)c(Cl)c1`: the growth inhibition is -15% (inactive).

With `CCC12C=CCN3CC[C@@]4(c5cc([C@@]6(C(=O)OC)C[C@@H]7CN(CCc8c6[nH]c6ccccc86)C[C@](O)(CC)C7)c(OC)cc5N(C)[C@H]4[C@@](O)(C(=O)OC)[C@@H]1OC(=O)CCCCCCCCCCCN1C(=O)C=CC1=O)[C@H]32` (stereo partly drawn), the growth inhibition was 42% (inactive).

As for `Cc1cc(C)c(Cc2cc(C(C)(C)C)cc(C)c2O)cc1Cc1cc(C(C)(C)C)cc(C)c1O`, the growth inhibition is -5% (inactive).

In the case of `COC(=O)C(=O)/C=C(/O)c1ccc(OC)cc1`, the growth inhibition was -28% (inactive).

Consider `Oc1ccc2c(c1)OCC1c3ccccc3OC21` (stereo not drawn), for which the growth inhibition was 38% (inactive).

With `Cc1cc(N2C(=O)CCSC2=S)c([N+](=O)[O-])cc1C`, the growth inhibition is 7% (inactive).

Consider `CCCCCCC(C)S(=O)(=O)c1ccc(C)cc1` (stereo not drawn), for which the growth inhibition is 14% (inactive).

`S=c1sc2c(s1)SCCOCCOCCOCCS2`: the growth inhibition was 5% (inactive).

For `N#Cc1cn(-c2c3ccccc3nc3ccccc23)c(=O)[nH]c1=O`, the growth inhibition is -9% (inactive).

In the case of `O=C1C=C(c2ccccc2)O/C1=C\C(=O)c1ccc(Cl)cc1`, the growth inhibition was 43% (inactive).

On to `O=c1[nH]c2cc(Cl)ccc2nc1/C=C(\O)c1ccc(N2CCN(c3ccc(/C(O)=C/c4nc5ccc(Cl)cc5[nH]c4=O)cc3)CC2)cc1`, for which the growth inhibition was 0% (inactive).

Turning to `O=C1Oc2ccccc2C(=O)/C1=C/N1C(=O)/C(=C/c2ccccc2)NC1=S`, the growth inhibition is -25% (inactive).

Consider `CN(C)/C=C(\C(=O)c1ccccc1)n1nc(-c2ccccc2)cc1-c1ccccc1`, for which the growth inhibition is -4% (inactive).

Turning to `O=C1C(=O)c2ccccc2C(O)=C1Sc1ccccc1`, the growth inhibition is 20% (inactive).

For `O=C(c1c(F)c(F)c(F)c(F)c1F)n1c(=S)n(C(=O)c2c(F)c(F)c(F)c(F)c2F)c2ccccc21`, the growth inhibition is 19% (inactive).

`CCCCNCCC1(c2ccccc2)C(=O)Oc2ccccc21` (stereo not drawn): the growth inhibition was -4% (inactive).

Take `COc1cc(/C=C/c2cc[n+](C)cc2)ccc1O`: the growth inhibition was 12% (inactive).

In the case of `c1ccc(-c2ccc(-c3ccc(C4=NCCN4)cc3)o2)cc1`, the growth inhibition is 16% (inactive).

Regarding `CCCCCCCCCCCCCCNC(=O)C[N+](C)(C)Cc1ccccc1`, the growth inhibition was 99% (active).

For `NC(CSSCC(N)C(=O)Nc1ccc2ccccc2c1)C(=O)Nc1ccc2ccccc2c1` (stereo not drawn), the growth inhibition is 42% (inactive).

For the molecule `O=C(OCc1ccccc1)C(O)c1ccccc1` (stereo not drawn), the growth inhibition was 2% (inactive).

As to `CC(=O)CC1(O)C(=O)Nc2ccc(Br)cc21` (stereo not drawn), the growth inhibition was 0% (inactive).

As for `S=C(S)NCCN1CCNCC1`, the growth inhibition is -20% (inactive).

Take `CCCCCCCC(=O)N1CCCCC1CC` (stereo not drawn): the growth inhibition was -49% (inactive).

In the case of `O=C1CCCC1C(=O)OC1CCCC1` (stereo not drawn), the growth inhibition is 13% (inactive).

For the molecule `CCN1CCC(O)(/C=C/c2cccc(C)c2)C(C(=O)/C=C/c2cccc(C)c2)C1` (stereo not drawn), the growth inhibition was 41% (inactive).

On to `O=C(SCCCc1ccccc1)c1cc([N+](=O)[O-])cc([N+](=O)[O-])c1`, for which the growth inhibition was 100% (active).

Turning to `O=C1C(=O)C2CC3(CC1N2Cc1ccccc1)OCCO3`, the growth inhibition is -28% (inactive).

In the case of `CNc1cc(SC)nc(N)n1`, the growth inhibition is -2% (inactive).

Take `Clc1ccc(Cl)c(SCCCN2CCNCC2)c1`: the growth inhibition was 0% (inactive).

As for `CC(C)C(Cl)CC/C(CBr)=C(\Cl)CCl` (stereo not drawn), the growth inhibition is 29% (inactive).

On to `O=C(O)CNc1ccc2c(c1)Cc1cc(Br)ccc1-2`, for which the growth inhibition was -1% (inactive).
